Measurements published in PubChem BioAssay (NCATS).
Inconclusive results are not listed. A call without a number means that no potency is given here. Activity calls are given as the source filed them. Unless noted, calls come from the whole dose curve; as a rule, active = well fitted curve in the direction sought with a large enough effect; inconclusive = small, poorly fitted or top-dose-only effect, or another doubt; inactive = no such curve, though single readings can be large; an effect the other way counts as inactive or inconclusive.

What was measured:
[1] = Primary qHTS for inhibitors of nuclear receptor binding SET domain protein 2 (NSD2) in an isogenic RCH-ACV NSD2 p.E1099K mutant (9B) (AID 1645876); note: nearly all actives have a fitted effect of over 70% in size; note: potency is the fitted concentration of half-maximal effect
[2] = Primary qHTS for inhibitors of nuclear receptor binding SET domain protein 2 (NSD2) in an RCH-ACV wild type WT cells (2C) (AID 1645877); note: nearly all actives have a fitted effect of over 70% in size; note: potency is the fitted concentration of half-maximal effect
[3] = target: Rap guanine nucleotide exchange factor 3 (Homo sapiens) (UniProt O95398); assay: Confirmatory qHTS for agonist of cAMP-regulated guanine nucleotide exchange factor 3 (EPAC1) (AID 1645881);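 note: EPAC1 catalysed release of BODIPY-GDP from Rap1B seen as fluorescence loss; nearly all actives have a fitted effect of over 75% in size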
[4] = target: Rap guanine nucleotide exchange factor 4 (Homo sapiens) (UniProt Q8WZA2); assay: Confirmatory qHTS for agonist of cAMP-regulated guanine nucleotide exchange factor 4 (EPAC2) (AID 1645884);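 note: nucleotide exchange releases bodipy-GDP from Rap1 and this lowers its fluorescence; nearly all actives have a fitted effect of over 65% in size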
[5] = target: Rap guanine nucleotide exchange factor 4 (Homo sapiens) (UniProt Q8WZA2); assay: Confirmatory qHTS for antagonist of cAMP-regulated guanine nucleotide exchange factor 4 (EPAC2) (AID 1645885); note: nearly all actives have a fitted effect of over 25% in size; note: potency is the fitted concentration of half-maximal effect
[6] = target: Glutathione peroxidase 1 (Homo sapiens) (UniProt P07203); assay: Primary qHTS Assay for Inhibitors of Recombinant Selenoprotein Glutathione Peroxidase 1 (GPX1) (AID 1845191); settings: outcome: dose series up to 48.8 µM; note: nearly all actives have a fitted effect of over 65% in size
Outline: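 Recombinant GPX1 (10 nM final) was preincubated with compound for 30 min at room temperature, then reacted with 1 mM GSH, 0.5 mM CHP, 0.5 mM NADPH and 100 nM glutathione reductase; NADPH fluorescence (340/450 nm) was read at 0 and 15 min.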

[7] = target: Catechol O-methyltransferase (Homo sapiens) (UniProt P21964); assay: Confirmatory Screen for Target Class Profiling of Small Molecule Inhibitors of Methyltransferases (AID 1745852; calls by dose curve); settings: MTase-Glo luminescence, SAH detection, recombinant enzyme; measured here: COMT max response; stronger effect = lower value
[8] = target: Guanidinoacetate N-methyltransferase (Homo sapiens) (UniProt Q14353); assay: as above; settings: MTase-Glo luminescence, SAH detection, recombinant enzyme; activity change, negative = inhibition: at 57.3 µM (top of the series)
[9] = target: Nicotinamide N-methyltransferase (Homo sapiens) (UniProt P40261); assay: as above; settings: MTase-Glo luminescence, SAH detection, recombinant enzyme; measured here: NNMT max response; stronger effect = lower value
[10] = target: Phenylethanolamine N-methyltransferase (Homo sapiens) (UniProt P11086); assay: as above; settings: MTase-Glo luminescence, SAH detection, recombinant enzyme; measured here: PNMT max response; stronger effect = lower value
[11] = target: Nuclear receptor subfamily 1 group I member 3 (Homo sapiens) (UniProt Q14994); assay: Primary qHTS for antagonist of constitutive androstane receptor (CAR) against the NCATS DSHEA and TCM libraries (AID 1794836)
Outline: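 HepG2 cells stably carrying hCAR and a CYP2B6 luciferase reporter (2,500 cells/well) attached for 5 h, then received compounds with 48 uM CITCO for 24 h at 37C. ONE-Glo luminescence read antagonism; CellTiter-Fluor (405/540 nm) gave viability.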

[12] = NCATS anti-infectives library activity on HEK293 viability as a counter-qHTS vs the C. elegans viability qHTS (AID 1745854);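 note: HEK293 cells exposed to compounds for 24 hr before the viability read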
Outline: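 Cytotoxicity in human HEK293 cells is measured by ATP-dependent CellTiter-Glo luminescence following a 24 hr incubation with titrated library compounds at 37C. Top final concentration is 41.7 uM.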

Rap guanine nucleotide exchange factor 4 (Homo sapiens), sequence (Q8WZA2 whole entry, looked up): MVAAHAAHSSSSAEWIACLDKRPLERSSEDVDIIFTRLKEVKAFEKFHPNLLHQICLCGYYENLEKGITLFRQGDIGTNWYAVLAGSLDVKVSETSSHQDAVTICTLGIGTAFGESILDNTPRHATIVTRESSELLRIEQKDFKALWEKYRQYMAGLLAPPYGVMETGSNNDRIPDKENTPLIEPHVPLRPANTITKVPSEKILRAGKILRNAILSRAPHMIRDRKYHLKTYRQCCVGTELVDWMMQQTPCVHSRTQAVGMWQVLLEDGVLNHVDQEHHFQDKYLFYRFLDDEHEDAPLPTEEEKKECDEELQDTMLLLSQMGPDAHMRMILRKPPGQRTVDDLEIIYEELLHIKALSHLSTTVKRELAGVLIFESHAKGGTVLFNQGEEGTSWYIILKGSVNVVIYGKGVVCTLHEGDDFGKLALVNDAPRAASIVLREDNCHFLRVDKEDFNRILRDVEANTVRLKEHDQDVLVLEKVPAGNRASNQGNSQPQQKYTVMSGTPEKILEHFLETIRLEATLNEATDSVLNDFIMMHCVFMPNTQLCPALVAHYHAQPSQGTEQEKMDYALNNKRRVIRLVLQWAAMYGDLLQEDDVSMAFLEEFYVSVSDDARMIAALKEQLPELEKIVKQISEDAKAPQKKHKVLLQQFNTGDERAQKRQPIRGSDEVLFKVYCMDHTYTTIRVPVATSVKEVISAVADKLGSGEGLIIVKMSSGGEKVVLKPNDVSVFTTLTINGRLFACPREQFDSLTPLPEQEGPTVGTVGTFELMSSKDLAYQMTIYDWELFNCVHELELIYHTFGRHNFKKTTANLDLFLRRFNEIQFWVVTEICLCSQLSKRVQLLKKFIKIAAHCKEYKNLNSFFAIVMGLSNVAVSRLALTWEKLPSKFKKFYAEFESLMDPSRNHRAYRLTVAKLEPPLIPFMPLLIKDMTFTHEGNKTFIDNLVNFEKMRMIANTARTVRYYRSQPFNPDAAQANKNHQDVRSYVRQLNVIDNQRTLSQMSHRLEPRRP
Nuclear receptor subfamily 1 group I member 3 (Homo sapiens), sequence (Q14994 whole entry, looked up): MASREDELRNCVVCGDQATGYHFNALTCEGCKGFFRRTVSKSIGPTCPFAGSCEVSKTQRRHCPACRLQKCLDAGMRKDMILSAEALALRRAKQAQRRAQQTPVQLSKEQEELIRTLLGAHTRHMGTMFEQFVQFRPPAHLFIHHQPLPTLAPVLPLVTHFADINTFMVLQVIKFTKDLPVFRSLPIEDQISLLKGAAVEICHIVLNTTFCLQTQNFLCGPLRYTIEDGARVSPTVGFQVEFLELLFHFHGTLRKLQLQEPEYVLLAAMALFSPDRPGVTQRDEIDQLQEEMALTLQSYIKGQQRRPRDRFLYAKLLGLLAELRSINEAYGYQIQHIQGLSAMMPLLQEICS
Glutathione peroxidase 1 (Homo sapiens), sequence (P07203 whole entry, looked up): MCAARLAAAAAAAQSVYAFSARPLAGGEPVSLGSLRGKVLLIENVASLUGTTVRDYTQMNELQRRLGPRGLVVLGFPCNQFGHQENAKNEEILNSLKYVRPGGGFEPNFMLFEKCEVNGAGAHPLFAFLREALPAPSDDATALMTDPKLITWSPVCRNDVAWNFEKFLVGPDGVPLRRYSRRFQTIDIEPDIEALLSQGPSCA
Rap guanine nucleotide exchange factor 3 (Homo sapiens), sequence (O95398 whole entry, looked up): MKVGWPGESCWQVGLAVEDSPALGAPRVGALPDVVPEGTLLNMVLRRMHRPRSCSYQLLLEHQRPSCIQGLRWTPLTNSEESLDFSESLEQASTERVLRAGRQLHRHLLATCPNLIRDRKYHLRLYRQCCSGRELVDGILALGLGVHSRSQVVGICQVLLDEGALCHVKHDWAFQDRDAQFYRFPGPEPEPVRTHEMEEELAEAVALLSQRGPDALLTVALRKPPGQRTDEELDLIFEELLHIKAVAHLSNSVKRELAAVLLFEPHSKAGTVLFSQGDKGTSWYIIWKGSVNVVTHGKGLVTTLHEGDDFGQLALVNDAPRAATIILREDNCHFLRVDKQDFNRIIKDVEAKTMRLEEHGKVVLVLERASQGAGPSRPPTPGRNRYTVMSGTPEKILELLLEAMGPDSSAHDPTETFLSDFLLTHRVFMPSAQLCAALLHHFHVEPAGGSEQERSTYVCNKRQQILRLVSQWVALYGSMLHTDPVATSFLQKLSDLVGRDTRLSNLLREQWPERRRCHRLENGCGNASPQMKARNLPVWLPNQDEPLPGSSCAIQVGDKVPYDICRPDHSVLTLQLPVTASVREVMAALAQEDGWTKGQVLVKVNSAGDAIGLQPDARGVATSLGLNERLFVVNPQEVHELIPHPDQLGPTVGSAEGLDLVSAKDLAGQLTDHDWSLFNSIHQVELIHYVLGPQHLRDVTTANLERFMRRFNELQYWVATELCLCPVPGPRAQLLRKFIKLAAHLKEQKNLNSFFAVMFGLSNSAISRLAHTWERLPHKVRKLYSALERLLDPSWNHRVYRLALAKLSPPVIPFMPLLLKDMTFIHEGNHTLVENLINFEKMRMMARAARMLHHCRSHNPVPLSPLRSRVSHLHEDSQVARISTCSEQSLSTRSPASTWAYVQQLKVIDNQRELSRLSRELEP
Nicotinamide N-methyltransferase (Homo sapiens), sequence (P40261 whole entry, looked up): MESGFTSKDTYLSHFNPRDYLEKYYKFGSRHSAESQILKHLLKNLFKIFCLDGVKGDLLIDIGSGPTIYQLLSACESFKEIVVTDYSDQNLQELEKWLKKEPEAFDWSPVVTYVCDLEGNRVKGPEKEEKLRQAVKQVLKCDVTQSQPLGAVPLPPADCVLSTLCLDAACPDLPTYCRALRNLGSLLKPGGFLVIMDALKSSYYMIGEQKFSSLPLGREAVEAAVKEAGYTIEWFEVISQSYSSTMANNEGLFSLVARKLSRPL
Catechol O-methyltransferase (Homo sapiens), sequence (P21964 whole entry, looked up): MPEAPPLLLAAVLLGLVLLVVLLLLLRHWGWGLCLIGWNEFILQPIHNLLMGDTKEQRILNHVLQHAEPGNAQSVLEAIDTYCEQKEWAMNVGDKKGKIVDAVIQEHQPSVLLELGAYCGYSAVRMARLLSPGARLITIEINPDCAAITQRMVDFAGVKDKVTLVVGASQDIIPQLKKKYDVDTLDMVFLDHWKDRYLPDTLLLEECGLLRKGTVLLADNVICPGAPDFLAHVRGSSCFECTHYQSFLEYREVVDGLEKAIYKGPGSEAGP
Phenylethanolamine N-methyltransferase (Homo sapiens), sequence (P11086 whole entry, looked up): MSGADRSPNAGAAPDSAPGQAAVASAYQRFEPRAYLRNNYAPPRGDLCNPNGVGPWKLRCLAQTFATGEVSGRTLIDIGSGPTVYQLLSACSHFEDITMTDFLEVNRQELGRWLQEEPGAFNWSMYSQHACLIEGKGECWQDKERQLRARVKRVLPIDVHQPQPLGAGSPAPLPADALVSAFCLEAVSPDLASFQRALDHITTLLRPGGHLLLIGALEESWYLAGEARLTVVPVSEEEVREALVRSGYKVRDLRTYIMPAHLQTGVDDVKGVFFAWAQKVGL

With `COCC(=O)N(c1c(C)cccc1C)C(C)C(=O)OC` (stereo not drawn) the Potency [1] was “inactive” and the Potency [2] was “inactive”.

For `Cc1ncc2n1-c1ccc(Cl)cc1C(c1ccccc1F)=NC2`, the Potency [1] was 23.7 µM (active) and the Potency [2] was 13.3 µM (active).

In the case of `CCO[C@H]1O[C@@H]2OC3(C)CC[C@H]4[C@H](C)CC[C@@H]([C@H]1C)[C@@]24OO3`, the Potency [1] is reported as 2.99 µM (active) and the Potency [2] is reported as 3.35 µM (active).

For `CN1C[C@@H](NS(=O)(=O)N(C)C)C[C@@H]2c3cccc4c3c(cn4C)C[C@H]21`, the Potency [1] was “inactive” and the Potency [2] was “inactive”.

For `ClC1=C(Cl)C2(Cl)C(CBr)CC1(Cl)C2(Cl)Cl` (stereo not drawn), the Potency [1] was “inactive” and the Potency [2] was “inactive”.

In the case of `C[N+]1(CCC(C(N)=O)(c2ccccc2)c2ccccc2)CCCCC1`, the Potency [1] is reported as “inactive” and the Potency [2] is reported as “inactive”.

For `CCN1CCCC1CNC(=O)C(O)(c1ccccc1)c1ccccc1` (stereo not drawn), the Potency [1] was “inactive” and the Potency [2] was “inactive”.

In the case of `CCN(CC)C(C)C(=O)c1ccccc1` (stereo not drawn), the Potency [1] is reported as “inactive” and the Potency [2] is reported as “inactive”.

For `COc1ccc(OC)c(CC(C)N)c1` (stereo not drawn), the Potency [1] was “inactive” and the Potency [2] was “inactive”.

In the case of `C[N+](C)(C)CCOC(=O)C(O)(c1ccccc1)c1ccccc1`, the Potency [1] is reported as “inactive” and the Potency [2] is reported as “inactive”.

For `CC(C)=CCN1CC[C@@]2(C)c3cc(O)ccc3C[C@@H]1[C@@H]2C`, the Potency [1] was 18.9 µM (active) and the Potency [2] was 11.9 µM (active).

With `Oc1ccc2[nH]cc(CCCCN3CC=C(c4ccccc4)CC3)c2c1` the Potency [1] was 7.5 µM (active) and the Potency [2] was 7.5 µM (active).

With `O=c1[nH]c2cc(Cl)ccc2n1C1CCNCC1` the Potency [1] was “inactive” and the Potency [2] was “inactive”.

In the case of `CC(=O)OC1(c2ccccc2)CCN(CCc2ccccc2)CC1`, the Potency [1] is reported as “inactive” and the Potency [2] is reported as “inactive”.

For `Clc1ccc(CSC(Cn2ccnc2)c2ccc(Cl)cc2Cl)cc1` (stereo not drawn), the Potency [1] was 5.96 µM (active), the Potency [2] was 5.96 µM (active) and the outcome [3] was “inactive”. For the same compound, the outcome [4] was “inactive”, the Potency [5] was 22.1 µM (active) and the outcome [6] was “inactive”.

In the case of `OC(O)C(Cl)(Cl)Cl`, the Potency [1] is reported as “inactive” and the Potency [2] is reported as “inactive”.

In the case of `CCC(OC(C)=O)C(CC(C)NC)(c1ccccc1)c1ccccc1` (stereo not drawn), the Potency [1] is reported as 24.6 µM (active) and the Potency [2] is reported as 19.5 µM (active).

With `COc1cc(CC#N)cc(OC)c1OC` the Potency [1] was “inactive” and the Potency [2] was “inactive”.

For `CC(C)NCC(O)c1ccc(N)c(C#N)c1` (stereo not drawn), the Potency [1] was “inactive” and the Potency [2] was “inactive”.

For `CCOC(=O)C(c1c(O)c2ccccc2oc1=O)c1c(O)c2ccccc2oc1=O`, the Potency [1] was “inactive” and the Potency [2] was “inactive”.

With `CCNc1nc(Cl)nc(NCC)n1` the Potency [1] was “inactive” and the Potency [2] was “inactive”.

In the case of `CN(C)CCc1c[nH]c2ccccc12`, the Potency [1] is reported as “inactive” and the Potency [2] is reported as “inactive”.

For `C[C@H](N)[C@H](O)c1ccc(O)c(O)c1`, the Potency [1] was “inactive”, the Potency [2] was “inactive” and the outcome [3] was “inactive”. For the same compound, the Potency [5] was “inactive” and the outcome [6] was “inactive”.

With `C[C@]12CC[C@H]3[C@@H](CC=C4C[C@@H](O)CC[C@@]43C)[C@@H]1CC[C@@H]2O` the Potency [1] was “inactive” and the Potency [2] was “inactive”.

In the case of `C=CCN1CC[C@]23CCCC[C@H]2[C@H]1Cc1ccc(O)cc13`, the activity [7] is reported as 0.434%, the activity change, negative = inhibition [8] is reported as 3.29% and the activity [9] is reported as -15.3%. For the same compound, the activity [10] was 2.6%.

In the case of `Oc1ccc(/C=C/c2cc(O)cc(O)c2)cc1`, the outcome [11] is reported as “inactive”.

In the case of `OC[C@H]1O[C@@H](OCCc2ccc(O)cc2)[C@H](O)[C@@H](O)[C@H]1O`, the outcome [11] is reported as “inactive”.

In the case of `O=C(NC(=O)c1c(F)cccc1F)Nc1cc(Cl)c(OC(F)(F)C(F)C(F)(F)F)cc1Cl` (stereo not drawn), the outcome [6] is reported as “inactive”.

For `CCC(=O)O[C@H]1CC[C@H]2[C@@H]3CCC4=CC(=O)CC[C@]4(C)[C@H]3CC[C@]12C`, the Potency [1] was 23.7 µM (active) and the outcome [6] was “inactive”.

With `COP(=S)(OC)Oc1ccc(S(N)(=O)=O)cc1` the Potency [1] was “inactive”, the Potency [2] was “inactive” and the outcome [6] was “inactive”.

With `Cn1c(=O)c2c(ncn2C)n(C)c1=O` the outcome [11] was “inactive”.

With `CN(C)C(=S)SSC(=S)N(C)C` the outcome [6] was “inactive”.

For `N#Cc1nn(-c2c(Cl)cc(C(F)(F)F)cc2Cl)c(N)c1S(=O)C(F)(F)F` (stereo not drawn), the Potency [2] was 21.1 µM (active) and the outcome [6] was “inactive”.

With `C#C[C@]1(O)C=C[C@H]2[C@@H]3CCC4=CC(=O)CC[C@@H]4[C@H]3CC[C@@]21CC` the outcome [6] was “inactive”.

In the case of `C[C@@H]1CC[C@H]2[C@@H](C)C(=O)O[C@@H]3O[C@@]4(C)CC[C@@H]1[C@]32OO4`, the Potency [2] is reported as 5.25 µM (active), the outcome [12] is reported as “inactive” and the outcome [6] is reported as “inactive”.

With `O=C1O[C@H]([C@@H](O)CO)C(O)=C1O` the outcome [11] was “inactive”.

In the case of `CC[C@H]1C[C@H]2[C@@H]3CCC4=CC(=O)CC[C@@H]4[C@H]3CC[C@]2(C)[C@H]1O`, the outcome [6] is reported as “inactive”.

For `CC(C(O)c1ccccc1)N(C)C/C=C/c1ccccc1` (stereo not drawn), the outcome [6] was “inactive”.

For `C[C@H]1C(=O)O[C@@H]2CCN3CC=C(COC(=O)[C@](C)(O)[C@]1(C)O)[C@H]23`, the Potency [2] was 23.7 µM (active).

For `CNC(=O)Oc1cccc2ccccc12`, the outcome [6] was “inactive”.

For `CCCCC1C(=O)NC(=O)N(C2CCCCC2)C1=O` (stereo not drawn), the outcome [6] was “inactive”.

In the case of `COc1ccc2cc3[n+](cc2c1OC)CCc1cc2c(cc1-3)OCO2`, the outcome [11] is reported as “inactive”.

For `C=CC[C@]1(O)CC[C@H]2[C@@H]3CCC4=CC(=O)CCC4=C3C=C[C@@]21C`, the Potency [2] was 23.7 µM (active) and the outcome [6] was “inactive”.

In the case of `O=C(N[C@H]1N=C(c2ccccc2F)c2cccc3c2N(CC3)C1=O)c1cc2ccccc2[nH]1`, the outcome [6] is reported as “inactive”.

For `Nc1nc2ncc(CNc3ccc(C(=O)N[C@@H](CCC(=O)O)C(=O)O)cc3)nc2c(=O)[nH]1`, the outcome [11] was “inactive”.

For `CNC(C)Cc1ccccc1OC` (stereo not drawn), the outcome [6] was “inactive”.

In the case of `CC(Cc1ccccc1)NCCCCl` (stereo not drawn), the outcome [6] is reported as “inactive”.

For `Cc1cccc(Cc2cnc[nH]2)c1C`, the outcome [6] was “inactive”.

With `CCC(=O)C(CCN(C)C)(c1ccccc1)c1ccccc1` the outcome [6] was “inactive”.

For `C[C@]12CC[C@H]3[C@@H](CCC4=CC(=O)CC[C@@H]43)[C@@H]1CC[C@@H]2O`, the Potency [2] was “inactive”.

In the case of `C=CCOC(Cn1ccnc1)c1ccc(Cl)cc1Cl` (stereo not drawn), the Potency [1] is reported as 23.7 µM (active) and the outcome [6] is reported as “inactive”.
